Screens (PubChem)
This is a sample that favours compounds with a hit; in the whole collection about 4.1% have one here.
UHRF1 binding: human UHRF1 methylated DNA binding inhibitors | Q96T88 | UHRF1 binding to methylated oligo, TR-FRET | inhibition, % at 4.4 µM | 0.75% of 370,000 active;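 also: UHRF1 SRA domain binding a hemimethylated CpG hairpin DNA probe; 0% = median of test compound wells and 100% = reference inhibitor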
PRMT1 inh: PRMT1 (human) inhibition, primary screen; Q99873; recombinant PRMT1, activity-based probe fluorescence polarization; inhibition, % at 2.79 µM; 1.3% of 370,000 active;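 active = inhibition above about 21% made by adding two undisclosed values, limit read from the data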
ABHD5 PLIN5 PPI: inhibitors of human ABHD5-perilipin-5 interaction | Split G. princeps luciferase complementation, luminescence, 4 h | inhibition, % at 4 µM | 0.78% of 360,000 active | AID 602281;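 active = inhibition above the mean inhibition across every tested compound plus 3 SD, cut at about 22% in these data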;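 also: 0% = DMSO only wells and the 100% control is not disclosed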
Target sequence (Q00G26 whole entry, looked up): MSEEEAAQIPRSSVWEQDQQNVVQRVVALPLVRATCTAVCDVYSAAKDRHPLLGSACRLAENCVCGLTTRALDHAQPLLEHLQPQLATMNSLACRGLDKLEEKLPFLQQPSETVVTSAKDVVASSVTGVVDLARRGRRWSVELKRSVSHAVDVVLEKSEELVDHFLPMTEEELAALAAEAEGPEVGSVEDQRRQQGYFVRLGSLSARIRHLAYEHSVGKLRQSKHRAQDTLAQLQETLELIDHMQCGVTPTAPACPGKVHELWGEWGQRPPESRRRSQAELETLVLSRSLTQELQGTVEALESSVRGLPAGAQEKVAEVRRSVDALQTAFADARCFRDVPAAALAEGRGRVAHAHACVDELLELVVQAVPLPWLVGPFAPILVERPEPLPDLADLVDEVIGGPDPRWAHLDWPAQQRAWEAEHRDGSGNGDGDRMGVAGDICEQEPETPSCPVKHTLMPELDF
Target sequence (Q8WTS1 whole entry, looked up): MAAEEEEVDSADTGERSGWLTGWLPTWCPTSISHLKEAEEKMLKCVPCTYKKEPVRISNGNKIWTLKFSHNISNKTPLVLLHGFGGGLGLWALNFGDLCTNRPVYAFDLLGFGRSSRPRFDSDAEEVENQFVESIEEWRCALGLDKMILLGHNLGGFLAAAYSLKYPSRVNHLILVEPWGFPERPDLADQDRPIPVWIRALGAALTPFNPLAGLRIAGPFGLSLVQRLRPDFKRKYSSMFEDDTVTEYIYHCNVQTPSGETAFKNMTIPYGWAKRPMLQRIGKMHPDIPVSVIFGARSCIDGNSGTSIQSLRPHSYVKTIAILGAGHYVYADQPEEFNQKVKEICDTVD
MBD2 inh: MBD2-methylated oligo binding inhibition | Q9UBB5 | TR-FRET, MBD2 binding to methylated oligonucleotide | inhibition, % at 4.4 µM | 0.31% of 370,000 active | AID 686964; in the data active = inhibition above about 13%
rCAG RNA binder: molecules binding r(CAG) RNA repeats; r(CAG) RNA repeat, TO-PRO-1 dye displacement fluorescence; inhibition, % at 3 µM; 1.3% of 370,000 active; AID 651821;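 active = inhibition above the plate cutoff, the mean of all test compounds on that plate plus 3 SD, cut at about 35% in these data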;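 also: 0% = DMSO alone and 100% = 100 µM mitoxantrone as full dye displacement; higher means more dye released from RNA so lower well fluorescence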
LEDGF integ inh: blocks HIV-1 LEDGF/p75-dependent DNA integration; TR-FRET IN-LEDGF/p75 DNA integration, Eu/Cy5; inhibition, % at 3.7 µM; 0.64% of 370,000 active; AID 743269;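 active = inhibition above the screen-wide mean plus 3 SD, cut at about 13% in these data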;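 also: signal is the Cy5 over europium emission ratio at 671 and 618 nm; 0% = plate median of compound wells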
rCAG bind conf: r(CAG) RNA repeat binding, confirmation. AID 652065. inhibition, % at 3 µM. TO-PRO-1 dye displacement fluorescence. shares compounds with rCAG RNA binder. 70% of 4,300 active;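 active = inhibition above a per-plate cutoff, the mean inhibition of sample wells plus 3 SD, cut at about 35% in these data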;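 also: loss of TO-PRO-1 fluorescence as compound displaces dye from 1x1 AA loop RNA; 0% = DMSO only wells and 100% = 100 µM mitoxantrone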
dCAG dye counter: DNA CAG dye complex inhibition counter-screen; shares compounds with rCAG RNA binder; d(CAG) DNA oligo TO-PRO-1 dye displacement, fluorescence; inhibition, % at 3 µM; 94% of 4,300 active;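 active = inhibition above its plate's cutoff, the mean test-well inhibition plus 3 SD, cut at about 4.8% in these data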;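 also: 0% = DNA dye mix with DMSO and 100% = 100 µM mitoxantrone; hits displace the dye from DNA and so lower well fluorescence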
dCAG dye DR: disrupts DNA CAG TO-PRO-1 complex in dose response. shares compounds with rCAG RNA binder. DNA CAG/GTC duplex TO-PRO-1 dye displacement fluorescence. IC50, µM. 20% of 250 active; in the data active = IC50 below about 10 µM
PRMT1 confirm: PRMT1 (human) inhibition, FP confirmation. shares compounds with PRMT1 inh. recombinant His-PRMT1, activity-based probe fluorescence polarization. inhibition, % at 2.79 µM. 42% of 3,300 active;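 active = mean inhibition across replicates above the hit cutoff derived for the earlier primary screen, cut at about 22% in these data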
UHRF1 ctr MBD2: counter-screen for MBD2 inhibitors: human UHRF1 methylated DNA binding inhibitors; shares compounds with MBD2 inh; UHRF1 binding to methylated oligonucleotide, TR-FRET; 25% of 1,000 active; inhibition, % at 4.4 µM; AID 720530;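 also: UHRF1 SRA domain binding a labeled hemimethylated CpG hairpin DNA; 0% = vehicle only and 100% = reference inhibitor with vehicle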
MBD2 confirm: confirmation of human MBD2-DBD methylated oligonucleotide binding inhibitors | AID 720531 | 26% of 1,000 active | TR-FRET MBD2-DBD binding to methylated oligonucleotide | shares compounds with MBD2 inh | inhibition, % at 4.4 µM; in the data active = inhibition above about 14%
IN multimer up: activates HIV-1 integrase multimerization in LEDGF counter-screen; shares compounds with LEDGF integ inh; TR-FRET HIV-1 integrase multimerization, biochemical; activation, % at 7.7 µM; 17% of 2,000 active; in the data active = activation above about 8.9%
TRFRET interf: TR-FRET optical interference, LEDGF/p75 integration counter-screen; TR-FRET optical interference counterscreen, HIV-1 IN multimerization; shares compounds with LEDGF integ inh; AID 1053135; 2,000 tested, under 10 active; inhibition, % at 7.7 µM;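 active = inhibition above the mean over all tested compounds plus 3 SD, which no compound reached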;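 also: 0% = integrase with antibodies and DMSO and 100% = antibodies without integrase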
IN-LEDGF confirm: confirmation of HIV-1 LEDGF/p75-dependent integration inhibitors. TR-FRET LEDGF/p75-dependent HIV-1 integration, biochemical. inhibition, % at 3.7 µM. shares compounds with LEDGF integ inh. AID 1053136. 36% of 2,000 active; in the data active = inhibition above about 14%
An asterisk follows results filed as active; nt = no result given; ! = a repeat was not active. Rule as the data show it, unless noted: active = inhibition above about 21%; inactive = the rest.

SMILES	UHRF1 binding	PRMT1 inh	ABHD5 PLIN5 PPI	MBD2 inh	rCAG RNA binder	LEDGF integ inh	rCAG bind conf	dCAG dye counter	PRMT1 confirm	IN multimer up	TRFRET interf	IN-LEDGF confirm	others
Cc1cc(/C=C2\SC(=S)NC2=O)c(C)[nH]1	4	11	3	0	35*	34*	21	6.9*	nt	12*	-43	10
COc1cc2cc3c(N)c(C(=O)Nc4sc(C)c(C)c4C#N)sc3nc2cc1OC	3	27*	-6	-5	53*	15*	61*	31*	2	27*	-94	46*
C=CCc1cccc2cc(C(=O)Nc3cccc(C(=O)O)c3)c(=O)oc12	19	0	nt	4	1	3	nt	nt	nt	nt	nt	nt
Cc1ccc(O)c(N=Cc2cc(Cc3ccccc3)cc([N+](=O)[O-])c2O)c1	-6	12	2	-16	46*	19*	27	16*	nt	3	-15	46*
Oc1ccc(C=Nc2cccc3ccccc23)c(O)c1	-12	11	0	-7	16	12	nt	nt	nt	nt	nt	nt
C/C=C/COC(=O)c1[nH]c2c(c1C)C(=O)CC(c1ccco1)C2 (centres undefined)	20	43*	19	10	38*	18*	12	9.4*	8	5	-16	21*
CC(=O)C1=C(O)C(=O)N(CCc2c[nH]c3ccccc23)C1c1ccco1 (centres undefined)	2	28*	-1	-4	16	15*	nt	nt	5	2	-6	13
O=C(O)CCN1C(=O)/C(=C/c2ccc(-c3nc4ccccc4s3)o2)SC1=S	15	69*	-4	4	55*	17*	85*	53*	23*	2	-10	16*
CN(C)CCCN(C(=O)CCc1ccccc1)c1nc2ccc(F)cc2s1	12	-1	12	7	-4	3	nt	nt	nt	nt	nt	nt
COC(=O)[C@@]12CCCCC3=C1N(CCC3)C(=O)[C@H]2CC(=O)NCc1cccc(C(F)(F)F)c1	1	0	nt	0	0	3	nt	nt	nt	nt	nt	nt
COC(=O)C1=C(C)N(Cc2ccccc2C(F)(F)F)C(=NCc2ccccc2C(F)(F)F)NC1c1cccc(C(F)(F)F)c1 (centres undefined)	-4	-5	nt	2	-2	-1	nt	nt	nt	nt	nt	nt
COC(=O)c1ccccc1NCc1cc(=O)oc2cc(O)c(O)cc12	3	6	-3	4	36*	21*	52*	23*	nt	2	-6	34*
COc1ccccc1OCC(=O)N/N=C/C=C/c1ccc([N+](=O)[O-])o1	35*	25*	7	9	36*	38*	34	17*	9	11*	-57	46*
CCCCNC(=O)C1(C(=O)C2CC2)CC(C(=O)OCC)=NO1 (centres undefined)	1	-5	nt	-1	0	-3	nt	nt	nt	nt	nt	nt
O=C(NC1CCCCN(Cc2ccc(Cl)cc2)C1=O)c1ccc2ccccc2c1 (centres undefined)	-2	-7	nt	-2	2	2	nt	nt	nt	nt	nt	nt
CC(C)N1CC2=C(OC(N)=C(C#N)C2c2cccnc2)/C(=C/c2cccnc2)C1 (centres undefined)	3	2	1	1	-8	-2	nt	nt	nt	nt	nt	nt
Cc1cccc(NC(=O)CN2C(=O)N/C(=C\c3ccccc3OCc3ccc(C(=O)O)cc3)C2=O)c1	1	-1	0	3	61*	17*	67*	31*	nt	-3	14	8
C[C@H](CO)N1C[C@H](C)[C@@H](CN(C)S(=O)(=O)c2ccc(F)cc2)Oc2cc(Br)ccc2S1(=O)=O	0	3	nt	4	6	-3	nt	nt	nt	nt	nt	nt
Cc1cccc(C(=O)N=c2c(C#N)cc3c(=O)n4cccc(C)c4nc3n2Cc2ccco2)c1	0	25*!	50*!	-10	47*	17*	38*	18*	nt	2	-11	35*
CCOC(=O)C(C)N1C(=O)S/C(=C\c2ccc(-c3ccccc3C(=O)O)o2)C1=O (centres undefined)	55*	29*	6	31*	37*	18*	40*	12*	4	6	-20	18*	UHRF1 ctr MBD2=49*;MBD2 confirm=16*
O=c1cc2c(=O)oc3cc(O)c(O)oc3c2c(O)c1O	97*	27*	1	95*	19	89*	nt	nt	31*	80*	-286	91*	UHRF1 ctr MBD2=92*;MBD2 confirm=109*
NS(=O)(=O)c1ccc2c(c1)C1C=CCC1C(C1CC=CCC1)N2 (centres undefined)	2	37*	10	5	62*	21*	26	14*	nt	2	-8	4
COC(=O)C1=C(C)N(Cc2ccc(C(F)(F)F)cc2)C(=NCc2ccccc2)NC1c1cccc(Cl)c1 (centres undefined)	3	-4	nt	1	6	-2	nt	nt	nt	nt	nt	nt
COC(=O)C1=C(C)N(Cc2ccc(C(F)(F)F)cc2)C(=NCc2ccc3c(c2)OCO3)NC1c1ccccc1C(F)(F)F (centres undefined)	2	-3	nt	1	5	1	nt	nt	nt	nt	nt	nt
O=C(CSc1nc2ccccc2c(=O)[nH]1)c1ccc(O)cc1O	-2	3	4	5	5	0	nt	nt	nt	nt	nt	nt
CCOC(=O)COc1ccc2nsnc2c1	1	3	-1	4	4	-4	nt	nt	nt	nt	nt	nt
